# Inconclusive results are not listed. Entries that show only a call come without a potency. The source made the active and inactive calls. The call rests on the fitted dose curve; in most records, active means well fitted inhibition curve with a large enough effect; inconclusive means small, poorly fitted or top-dose-only effect; inactive means flat fitted curve, though single readings scatter.
# Tested on: ATS189
# Test: qHTS profiling for inhibitors of Plasmodium falciparum proliferation (AID 504749); further: nearly all actives have a fitted effect of over 60% in size
# Details: P. falciparum in erythrocytes, SYBR Green DNA, 72 h; series mostly up to 28.7 µM
# Summary of the method: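 In a 72 h erythrocytic culture (37 C, humidified, 5% CO2) at 2.5% hematocrit and 0.3% starting parasitemia, compounds were tested; SYBR Green I in detergent lysis buffer stained parasite DNA overnight.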
row,Compound,Potency
1,CNCCCC1c2ccccc2C=Cc2ccccc21,inactive
2,Cc1c(Cl)cccc1Nc1ccccc1C(=O)O,inactive
3,CCOc1nc2cccc(C(=O)O)c2n1Cc1ccc(-c2ccccc2-c2nn[nH]n2)cc1,inactive

# — PubChem BioAssay (NCATS)
